Hits are enriched below; roughly 11% of the tested compounds scored in any of these assays.
GoLoco inh red: inhibitors of human Gai1-RGS12 GoLoco interaction (red fluorophore) | Gai1:RGS12 GoLoco peptide FP, rhodamine, 10 min | Potency, µM (titrated, usually from 61.6 µM), without a hit: at the highest dose activity, negative = inhibition, hits mostly inhibitors | actives 0.44% (n = 230,000) | AID 880 | P63096; active = well fitted inhibition curve with a large enough effect, not every such curve was filed as active; inactive = no such curve, though single readings can be large or run the other way; also: potency is read from the fitted curve at half-maximal effect; % is scaled to controls: 0 for no effect and ±100 for the full control effect; nearly all actives have a fitted effect of over 30% in size
Target sequence (P63096 whole entry, looked up): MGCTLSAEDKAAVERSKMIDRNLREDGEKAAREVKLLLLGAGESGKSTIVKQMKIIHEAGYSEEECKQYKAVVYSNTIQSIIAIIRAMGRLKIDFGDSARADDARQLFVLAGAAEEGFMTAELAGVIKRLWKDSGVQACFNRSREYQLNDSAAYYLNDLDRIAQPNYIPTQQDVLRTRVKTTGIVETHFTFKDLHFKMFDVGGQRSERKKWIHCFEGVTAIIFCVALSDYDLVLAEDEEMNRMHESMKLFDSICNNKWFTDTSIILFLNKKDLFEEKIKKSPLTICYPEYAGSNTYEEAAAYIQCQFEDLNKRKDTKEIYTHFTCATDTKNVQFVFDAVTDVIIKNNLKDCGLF
ALDH1A1 block: inhibitors of human aldehyde dehydrogenase 1A1 | P00352 | AID 1030 | Purified ALDH1A1, NADH fluorescence, propionaldehyde substrate | actives 7.3% (n = 220,000) | Potency, µM (series often up to 75.3 µM), inactives show at the top dose activity, negative = inhibition, hits mostly inhibitors;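 also: potency is read from the fitted curve at half-maximal effect; plate controls were no enzyme wells and a reference inhibitor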
PNC assembly inh: blocks assembly of the perinucleolar compartment; activity change (PNC), negative = inhibition, % at 10 µM; PC3M PTB-GFP, PNC prevalence imaging, 16 h; hits give low values; AID 2417; actives 3.1% (n = 140,000);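 active = readout at or below -70, meaning at least 70% loss of cells showing the perinucleolar compartment, a nuclear body marking cancer cells; inconclusive = readout between -30 and a set limit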;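 also: plate controls were DMSO wells for no effect and camptothecin positive control wells for full effect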
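PC3M cells stably expressing PTB-GFP, 750–1000 cells/well, treated 16 h at 37 °C with compound (23 nl of library stock), in duplicate. After paraformaldehyde fixation and Hoechst stain, imaged at 20x; PNC prevalence scored by image analysis.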
HPGD inh: HPGD (human) dehydrogenase inhibition | P15428 | purified HPGD, NADH fluorescence kinetic, PGE2 substrate | Potency, µM, without a hit: at the top dose activity change, negative = inhibition, hits mostly inhibitors | actives 4.3% (n = 150,000); also: potency is read from the fitted curve at half-maximal effect; % is scaled to controls: 0 for no effect and ±100 for the full control effect
Target sequence (P15428 whole entry, looked up): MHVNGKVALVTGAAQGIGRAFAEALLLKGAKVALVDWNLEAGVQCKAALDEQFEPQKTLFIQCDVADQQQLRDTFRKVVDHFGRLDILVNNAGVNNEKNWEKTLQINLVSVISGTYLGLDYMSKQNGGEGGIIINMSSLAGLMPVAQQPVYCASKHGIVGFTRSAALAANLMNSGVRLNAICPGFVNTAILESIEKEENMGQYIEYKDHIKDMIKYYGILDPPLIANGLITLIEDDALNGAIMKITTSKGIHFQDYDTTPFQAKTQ
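NADH formation kinetics: reaction with 30 uM PGE2 and 1 mM NAD+ (final), 20 nM enzyme, Tris-HCl pH 8 with Tween 20, after 15 min compound preincubation at room temperature. Fluorescence change, last versus first of five reads.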
HTT cytoprotect: protects HTT-Q103 PC12 cells, measured by ATP | PC12 HTT-Q103 induced, cytoprotection, ATP luminescence, 40 h | Potency, µM (highest dose often 56.4 µM), for inactives: cytoprotection (ATP increase), actives largely listed as activators | actives 0.14% (n = 230,000) | AID 1471; active = well fitted curve in the direction sought with a large enough effect; inconclusive = small, poorly fitted or top-dose-only effect, or another doubt; inactive = no such curve, though single readings can be large; an effect the other way counts as inactive or inconclusive; also: potency is read from the fitted curve at half-maximal effect; % of control where 0% means no effect; nearly all actives have a fitted effect of over 45% in size
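Readout: ATPlite luminescence (ATP level). Model: stable PC12, inducible Htt exon1 Q103-GFP. Inducer: tebufenozide, 100 nM final. Compounds: dose series. No G418 in medium.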
HTT aggregate: mutant huntingtin aggregation inhibition; actives 1.1% (n = 220,000); PC12 HttQ103-GFP aggregates, Acumen cytometry, 40 h; Potency, µM (highest dose often 46.1 µM), for the others: at the highest dose activity change, negative = inhibition, actives largely listed as inhibitors; AID 1688; active = well fitted curve in the direction sought with a large enough effect; inconclusive = small, poorly fitted or top-dose-only effect, or another doubt; inactive = no such curve, though single readings can be large; an effect the other way counts as inactive or inconclusive; also: potency is read from the fitted curve at half-maximal effect; % is scaled to controls: 0 for no effect and ±100 for the full control effect; nearly all actives have a fitted effect of over 60% in size
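Using laser scanning cytometry, GFP-positive aggregates were counted after lysis of PC12 cells induced with 100 nM tebufenozide to express HTT exon 1 Q103–GFP. Compounds were tested in titration.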
* hit, by the source's call; ? = inconclusive; . = not tested or not shown; ! = not confirmed by another sample; [ ] = remark or other dose. Unless noted, calls follow the shape of the dose curve; as a rule, active = well fitted inhibition curve with a large enough effect (not every such curve was filed as active); inconclusive = small, poorly fitted or top-dose-only effect, or another doubt; inactive = no such curve, though single readings can be large or run the other way.

SMILES	GoLoco inh red	ALDH1A1 block	PNC assembly inh	HPGD inh	HTT cytoprotect	HTT aggregate
Cc1onc(-c2c(F)cccc2Cl)c1C(=O)NC(=S)NC1CCSC1=O (stereo not given)	7%	10µM*	37	?	-6%[0.074 µM]	-3%
CCN1C(=O)/C(=C/c2c(C)nn(C)c2C)SC1=S	46%	1.4µM*	?	-27%	-12%[10 µM]	7%
Cc1cc(-c2n[nH]c(=S)n2/N=C/c2cc([N+](=O)[O-])ccc2Cl)n[nH]1	6%	?	11	25µM*	16%[10 µM]	11%
CN(Cc1ccccc1)c1nc(-c2ccc([N+](=O)[O-])cc2)nc2ccccc12	-17%	-7%	-98*	-14%	-21%	19%
CC(C)C(N)C(=O)O (stereo not given)	5%	-7%	.	.	-19%	.
CN(C(=O)CSc1nnc2ccccn12)C1CCS(=O)(=O)C1 (stereo not given)	7%	-15%	?	-16%	-5%	3%
CC(=O)c1cccc(NC(=O)C2C(c3ccccc3)C2(Cl)Cl)c1 (stereo not given)	9%	-1%	.	.	-24%	-1%
COc1ccc(NC(=O)CCS(=O)(=O)c2ccccc2Cl)cc1S(=O)(=O)Nc1ccc(Cl)cc1	13%	-10%	.	.	-33%	-23%[9.22 µM]
COc1ccc(S(=O)(=O)NC2(C(F)(F)F)N=C(c3ccccc3)NC2=O)cc1 (stereo not given)	-3%	13%	-113*	-1%	.	-7%
COC(=O)c1ccccc1NC(=O)Cc1nc(-c2ccccc2)sc1-c1ccc(C)cc1	57%	10µM*	-14	-24%	-3%[10 µM]	?
O=C(CSc1nnc(-c2cccnc2)o1)OC1CCCCC1	4%	10µM*	-27	-14%	-11%[10 µM]	3%
COCCNCCOc1ccc(C)cc1[N+](=O)[O-]	-16%	-93%	.	.	-23%	12%
O=C(NCCc1c[nH]c2ccccc12)C(=O)NCC(c1cccnc1)N1CCN(c2ccccc2)CC1 (stereo not given)	13%	14%	?	-2%	.	3.5µM*
Cc1ccc(Cl)cc1-c1ccc(C=Nc2ccc(N3CCOCC3)cc2)o1	-1%	10µM*	-3	?	7%[10 µM]	1%
COC(=O)N1CCC2(CC1)CCN(c1ncccn1)CC2	1%	4%	.	-11%	?	.
O=[N+]([O-])c1ccc(C2CCCC/C2=N/OCc2ccccc2F)c([N+](=O)[O-])c1 (stereo not given)	1%	-5%	?	-10%	-70%	-24%
CCn1c(SCC(=O)c2ccccc2)nc2ccccc2c1=O	16%	16µM*	.	.	-29%	17%[9.22 µM]
COc1ccc(S(=O)(=O)Nc2ccc(NC(C)=O)cc2)cc1	4%	2%	16	-17%	-9%	5%
CCCCC/C=C\C/C=C\C[C@H](O)/C=C/C=C\CCCC(=O)O	3%	0%	.	-2%	10%	.
O=c1[nH]c(Cc2cccs2)nc2scc(-c3ccc(Cl)cc3)c12	8%	10%	.	.	27%[10 µM]	27%[9.22 µM]
Cc1nc2ccccc2n1-c1nc(-c2ccco2)cc(C(F)(F)F)n1	7%	4%	17	-17%	-87%	3.2µM*
Cc1ccc2[nH]c3c(NCc4ccco4)ncnc3c2c1	6%	?	-14	?	-89%[0.074 µM]	11µM*
CCC(C)N(CC(=O)Nc1cccc(C)c1C)C(=O)CCl (stereo not given)	7%	-6%	.	.	-50%	?
COc1ccc(-c2n(CC(=O)OC3CC(C)CCC3C(C)C)c3ccccc3[n+]2C)cc1 (stereo not given)	176%	6.3µM*	.	.	9%[10 µM]	1%[9.22 µM]
Cc1cccc(Nc2cc(Cl)nc(SCC(=O)O)n2)c1C	9%[14.2 µM]	10µM*!	.	25µM*!	-5%[10 µM]	19%
SMILES	GoLoco inh red	ALDH1A1 block	PNC assembly inh	HPGD inh	HTT cytoprotect	HTT aggregate
CCN(CC(=O)NCc1cccs1)c1ccc(S(=O)(=O)N2CCOCC2)cn1	7%	?	15	-11%	-17%	-12%
O=C1c2ccccc2-c2onc3ccc(NCc4ccco4)c1c23	11µM*	?	-16	-7%	-27%	4%[9.22 µM]
CN1C(=O)N(C)C2(c3ccccc3)NC(=O)NC12c1ccccc1 (stereo not given)	-1%	6%	?	-9%	14%	19%
COc1ccccc1N1C(=O)CSC1=NC(=O)c1ccccc1	13%	-2%	.	.	14%[10 µM]	5%[9.22 µM]
O=C(c1csnn1)N1CCC2(CCCN(c3ccc(-c4ccccc4)cc3)C2)CC1	157%	-13%	.	-13%	0%	.
CCOC(=O)c1nnn(CC(=O)NC(=O)Nc2ccc(F)cc2)c1C(=O)OCC	10%	11%	.	.	-23%	6%
CN(C)CCNC(=O)/C=N/O	7%	-2%	-89*	5%	22%[1.9 µM]	-10%
Cc1ccc(S(=O)(=O)NCCc2ccc(S(N)(=O)=O)cc2)cc1	16%	25µM*	?	-7%	41%	0%
COc1ccc(NCC(=O)n2c(C)c(C)c3ccccc32)cc1	3%	7.9µM*	.	.	-53%	-2%
CCOc1ccccc1NC(=O)CC1SC(=N)N(c2ccccc2)C1=O (stereo not given)	-1%	3%	.	.	18%[10 µM]	19%
COC(=O)c1cc(=O)n(Cc2cccs2)c(=Nc2ccc(F)cc2)s1	-1%	10µM*	.	.	3%[10 µM]	-1%[9.22 µM]
Cc1[nH]n(-c2ncc(-c3ccccc3)s2)c(=O)c1C(c1ccc(Br)cc1)C(C#N)C#N (stereo not given)	15%	13µM*	-6	10µM*	-1%[10 µM]	0%
CCCN1C(=O)c2ccc(C(=O)NCc3ccco3)cc2C1=O	-4%	6.3µM*	61	-9%	-15%[0.074 µM]	-15%
COc1ccc2c(c1)S/C(=C\C(=O)c1ccncc1)N2C	85%	14µM*	-12	28µM*	7%	20%
O=C(CC1SC2=NCCN2C1=O)Nc1ccc(Br)cc1 (stereo not given)	24%	3%	?	-3%	20%[10 µM]	-17%
O=C(NC(Cc1ccccc1)C(=O)O)C1CCCCC1 (stereo not given)	-11%	-2%	?	-4%	-2%[10 µM]	9%
Cc1ccc(C(=O)N/C(=C\c2ccc(F)cc2)C(=O)NCc2ccncc2)cc1	6%	-3%	-119*	-6%	20%[10 µM]	-30%
Cc1cccc(NC(=O)c2ccccc2NC(=O)C2CCCCC2)c1C	298%	?	16	2.5µM*	-14%	?
Cc1nn(CC(=O)NCc2ccc(-n3cccn3)cc2)c(C)c1[N+](=O)[O-]	8%	3%	54	-10%	.	-8%
